# Test results published in PubChem BioAssay.
# Values without a mark were called inactive. A call without a number means that no potency is given here. For part of these data: Potency and affinity values are given separately. Active and inactive are the calls of the source. Unless noted, no rule for the calls is given here.
# What was measured:
# [1] = antimalarial activity against Dd2 strain (AID 2302;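 active = growth inhibition above 50% at the single 2 µM test dose, taken to imply half-maximal potency below 2 µM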); conditions: P. falciparum Dd2 in RBCs, LDH growth readout, 72 h; at 2 µM; hits give high values
# [2] = HepG2 cytotoxicity, primary screen, cytotoxicity control for P. falciparum antimalarial project, cell-based, ATP luminescence (AID 2303;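 active = inhibition above 50%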); conditions: HepG2 viability, 24-48 h, at 10 µM, hits give high values
# [3] = target: L-lactate dehydrogenase (Plasmodium falciparum (isolate CDC / Honduras)) (UniProt Q27743); test: PfLDH activity inhibition – cell lysate, 3D7 strain, counter-screen for P. falciparum growth inhibition project (AID 2304); conditions: P. falciparum 3D7 crude extract, LDH APAD/NBT absorbance; at 2 µM; hits give high values
# [4] = inhibition of 3D7 malaria parasite growth – strain 3D7 (AID 2306); conditions: P. falciparum 3D7 erythrocytic growth, LDH absorbance, 72 h; at 2 µM; hits give high values
# [5] = target: Calcium-dependent protein kinase 1 (Plasmodium falciparum (isolate 3D7)) (UniProt P62344); test: PfCDPK1 kinase inhibitors, biochemical, TCAMS library (AID 1159585; cut-off not given, nearly all actives have IC50 up to about 0.98 µM;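 also: inhibitors leave more ATP so luminescence rises with inhibition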); conditions: recombinant PfCDPK1, Kinase-Glo ATP depletion luminescence
# [6] = target: Plasmodium falciparum protein kinase 6 (PK6, PF3D7_1337100) (UniProt Q8IDW1); test: PfPK6 kinase inhibitors, biochemical, TCAMS library (AID 1159586); conditions: recombinant PfPK6, Kinase-Glo ATP depletion luminescence
# [7] = target: Protein kinase 7 (PK7), Plasmodium falciparum 3D7 (PF3D7_0213400) (UniProt Q7YTF7); test: inhibition of Plasmodium PK7 catalytic activity – biochemical, TCAMS antimalarial set, Kinase-Glo luminescence (AID 1159587); conditions: recombinant PfPK7, Kinase-Glo ATP depletion luminescence
# [8] = target: Calcium-dependent protein kinase 4 (Plasmodium falciparum (isolate 3D7)) (UniProt Q8IBS5); test: PfCDPK4 kinase inhibitors, biochemical, TCAMS library (AID 1159588; cut-off not given, nearly all actives have IC50 up to about 0.91 µM); conditions: recombinant PfCDPK4, Kinase-Glo ATP depletion luminescence
# Sequence of Calcium-dependent protein kinase 4 (Plasmodium falciparum (isolate 3D7)) (Q8IBS5 whole entry, looked up): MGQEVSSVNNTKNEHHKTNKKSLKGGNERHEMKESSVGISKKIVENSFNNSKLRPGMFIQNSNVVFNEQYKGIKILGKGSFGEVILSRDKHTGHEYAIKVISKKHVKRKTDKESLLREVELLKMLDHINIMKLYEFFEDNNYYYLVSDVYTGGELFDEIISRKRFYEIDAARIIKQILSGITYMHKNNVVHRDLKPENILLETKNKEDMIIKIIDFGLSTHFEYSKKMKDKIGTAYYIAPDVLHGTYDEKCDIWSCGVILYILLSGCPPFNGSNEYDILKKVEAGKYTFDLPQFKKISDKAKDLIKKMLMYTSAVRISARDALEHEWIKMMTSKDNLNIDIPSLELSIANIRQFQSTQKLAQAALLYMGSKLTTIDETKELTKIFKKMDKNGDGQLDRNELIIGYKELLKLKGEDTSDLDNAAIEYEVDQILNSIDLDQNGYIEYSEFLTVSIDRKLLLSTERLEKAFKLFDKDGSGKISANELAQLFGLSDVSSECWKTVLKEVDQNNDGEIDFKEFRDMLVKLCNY
# Sequence of Protein kinase 7 (PK7), Plasmodium falciparum 3D7 (PF3D7_0213400) (Q7YTF7 1-343): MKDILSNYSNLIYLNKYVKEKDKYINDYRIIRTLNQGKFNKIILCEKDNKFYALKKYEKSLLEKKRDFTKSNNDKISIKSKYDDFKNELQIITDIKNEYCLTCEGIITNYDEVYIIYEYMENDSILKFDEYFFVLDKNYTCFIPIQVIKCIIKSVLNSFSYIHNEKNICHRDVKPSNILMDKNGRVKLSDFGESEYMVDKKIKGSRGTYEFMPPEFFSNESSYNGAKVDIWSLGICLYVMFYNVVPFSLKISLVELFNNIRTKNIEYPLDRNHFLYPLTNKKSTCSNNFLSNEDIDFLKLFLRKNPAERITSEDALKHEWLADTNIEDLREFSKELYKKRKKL
# Sequence of Plasmodium falciparum protein kinase 6 (PK6, PF3D7_1337100) (Q8IDW1 1-305): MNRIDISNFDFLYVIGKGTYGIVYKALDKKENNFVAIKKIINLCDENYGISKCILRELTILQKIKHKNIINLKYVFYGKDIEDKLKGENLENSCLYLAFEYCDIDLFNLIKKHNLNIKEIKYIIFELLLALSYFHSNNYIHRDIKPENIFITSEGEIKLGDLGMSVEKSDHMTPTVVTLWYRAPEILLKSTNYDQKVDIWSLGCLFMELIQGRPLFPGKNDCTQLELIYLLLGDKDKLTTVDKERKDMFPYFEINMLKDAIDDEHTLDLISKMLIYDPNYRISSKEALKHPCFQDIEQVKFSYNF
# Sequence of L-lactate dehydrogenase (Plasmodium falciparum (isolate CDC / Honduras)) (Q27743 whole entry, looked up): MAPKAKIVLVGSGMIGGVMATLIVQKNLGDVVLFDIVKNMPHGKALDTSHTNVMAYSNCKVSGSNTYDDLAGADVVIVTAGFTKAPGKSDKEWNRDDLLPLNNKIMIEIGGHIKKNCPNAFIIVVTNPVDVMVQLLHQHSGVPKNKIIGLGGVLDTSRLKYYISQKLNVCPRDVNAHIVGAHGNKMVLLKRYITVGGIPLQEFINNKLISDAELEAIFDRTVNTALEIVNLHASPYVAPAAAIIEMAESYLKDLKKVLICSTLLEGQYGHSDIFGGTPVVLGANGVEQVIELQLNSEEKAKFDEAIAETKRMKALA
# Sequence of Calcium-dependent protein kinase 1 (Plasmodium falciparum (isolate 3D7)) (P62344 whole entry, looked up): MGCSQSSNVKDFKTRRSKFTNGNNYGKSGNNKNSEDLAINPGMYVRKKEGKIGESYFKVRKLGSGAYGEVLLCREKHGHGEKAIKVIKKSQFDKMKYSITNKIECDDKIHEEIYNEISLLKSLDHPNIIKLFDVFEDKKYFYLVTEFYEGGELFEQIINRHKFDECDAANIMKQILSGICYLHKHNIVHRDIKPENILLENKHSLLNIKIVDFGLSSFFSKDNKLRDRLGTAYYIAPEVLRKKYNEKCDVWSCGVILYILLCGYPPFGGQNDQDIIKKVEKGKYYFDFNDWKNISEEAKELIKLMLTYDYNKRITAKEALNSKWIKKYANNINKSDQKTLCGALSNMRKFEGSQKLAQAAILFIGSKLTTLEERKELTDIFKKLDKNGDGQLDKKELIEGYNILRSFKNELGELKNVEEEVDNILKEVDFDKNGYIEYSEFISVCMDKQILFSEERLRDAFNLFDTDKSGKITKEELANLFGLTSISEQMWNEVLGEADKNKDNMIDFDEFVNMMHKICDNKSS
Structure (SMILES),growth inhibition [1],inhibition [2],inhibition [3] [%],growth inhibition [4],outcome [5],outcome [6],outcome [7],outcome [8]
COc1ccccc1CN1CCC(CNC(=O)c2cc(-c3cccc(C(F)(F)F)c3)cs2)C1 (centres undefined),1%,25%,4,84% (active),inactive,inactive,inactive,inactive
N#Cc1cccc(C(=O)Nc2cccc(-c3ccc(CN4CCC(O)CC4)cc3)c2)c1,2%,15%,1,86% (active),inactive,inactive,inactive,inactive
Cc1nc(-c2cccc(Nc3nccc(NCC(O)c4ccccc4C)n3)c2)cs1 (centres undefined),14%,38%,-2,92% (active),inactive,inactive,inactive,inactive
CCc1cn2c3c(cc(C(=O)N[C@@H](Cc4ccccc4)[C@H](O)CNCc4ccccc4C)cc13)N(C)S(=O)(=O)CC2,98% (active),3%,5,98% (active),inactive,inactive,inactive,inactive
CCN1CCN(c2cc(C)c3cc(NC(=O)c4cccc([N+](=O)[O-])c4)ccc3n2)CC1,73% (active),74% (active),-3,99% (active),inactive,inactive,inactive,inactive
N=C(N)c1cc(Cl)cc(NC(=O)Nc2cc(Cl)cc(C(=N)N)c2)c1,92% (active),4%,-7,92% (active),inactive,inactive,inactive,inactive
COc1ccc2ncc(F)c(CCN3CCC(NCc4ccc5c(c4)CCO5)CC3)c2n1,30%,20%,3,100% (active),inactive,inactive,inactive,inactive
CN1CCN(CCCN(Cc2ccc(-c3cccc(CNCc4ccc5c(c4)OCO5)c3)cc2)C(=O)CCC2CCCC2)CC1,85% (active),24%,-5,92% (active),inactive,inactive,inactive,inactive
Cc1cccc(Nc2nc3nonc3nc2Nc2cccc(Cl)c2Cl)c1C,95% (active),88% (active),2,91% (active),inactive,inactive,inactive,inactive
CCCCCNc1ccnc2cc(Cl)ccc12,99% (active),12%,-2,97% (active),inactive,inactive,inactive,inactive
CCc1cc2c(Sc3nc4ccccc4[nH]3)ncnc2s1,98% (active),6%,2,97% (active),inactive,inactive,inactive,inactive
CCC[C@@H]([C@@H](CC1CCCCC1)C(=O)N[C@H](C(=O)Nc1nccs1)C(C)(C)SCCOCCOCC)N(O)C=O,97% (active),40%,-5,100% (active),inactive,inactive,inactive,inactive
CCCCCN1C(=O)N(c2ccc(Cl)c(Cl)c2)C(N(O)C(=O)Nc2ccc(Cl)c(Cl)c2)C1(C)C (centres undefined),99% (active),-2%,6,94% (active),inactive,inactive,inactive,inactive
CCc1c(C)c(C#N)c2nc3ccccc3n2c1NCc1ccco1,90% (active),-3%,6,99% (active),inactive,inactive,inactive,inactive
CCCCNc1ccc(C(=O)NC2CCN(C[C@H](O)c3ccnc4ccc(OC)cc34)CC2)cc1,64% (active),12%,-8,90% (active),inactive,inactive,inactive,inactive
COc1ccc(C(=O)NCCCCN2CCC(c3ccc4c(c3OC)CCCC4)CC2)cc1-c1ccc(C(F)(F)F)cc1,56% (active),67% (active),5,100% (active),inactive,inactive,inactive,inactive
COCCN1CCN(Cc2ccc(-c3cccc(-c4nc5ccccc5[nH]4)c3)cc2)CC1,10%,32%,0,93% (active),inactive,inactive,inactive,inactive
c1ccc2[nH]c(-c3ccc(-c4ccc(CN5CCN(CCN6CCOCC6)CC5)cc4)s3)nc2c1,100% (active),39%,-2,100% (active),inactive,inactive,inactive,inactive
